Cav3 T inh = human Cav3.2 channel inhibition, primary screen; O95180; Cav3.2-expressing cells, Fluo-4 calcium fluorescence FDSS; stronger effect = lower value; B-score at 10 µM; hit rate 4% among 100,000;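 active = single-dose well whose peak fluorescence ratio is a statistical outlier from its plate by either plate-standardised score or position-corrected B-score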
Smad3 inh = inhibitors of human Smad3 transcription factor binding. inhibition, % at 25 µM. TR-FRET Smad3/Dy647-FoxH1 peptide binding, europium anti-His. hit rate 0.29% among 88,000. P84022;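 active = compounds that reduce the energy-transfer binding signal between the protein and its labelled peptide by more than half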;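 note: 0% = Smad3 plus labelled peptide maximal FRET and 100% = peptide-only background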
Target sequence (P84022 whole entry, looked up): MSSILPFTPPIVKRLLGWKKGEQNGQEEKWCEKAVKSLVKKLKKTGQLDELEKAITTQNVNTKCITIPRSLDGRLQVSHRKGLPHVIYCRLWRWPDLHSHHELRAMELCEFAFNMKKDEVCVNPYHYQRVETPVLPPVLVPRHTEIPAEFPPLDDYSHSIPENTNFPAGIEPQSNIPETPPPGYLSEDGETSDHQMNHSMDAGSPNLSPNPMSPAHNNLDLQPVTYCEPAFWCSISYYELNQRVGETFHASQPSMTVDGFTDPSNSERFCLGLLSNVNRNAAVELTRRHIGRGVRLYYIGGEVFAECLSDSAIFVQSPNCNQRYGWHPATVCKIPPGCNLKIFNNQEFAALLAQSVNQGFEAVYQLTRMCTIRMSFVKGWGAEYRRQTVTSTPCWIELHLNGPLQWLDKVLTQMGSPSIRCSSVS
PostGolgi yeast = growth inhibition of a yeast mutant, post-Golgi transport screen. post-Golgi transport phenotypic cell assay. inhibition, % at 10 µM. hit rate 0.9% among 98,000. AID 739;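 note: yeast cells grown in 1536-well plates; yeast grown about 18 h at 30C before absorbance read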
DAT uptake mod = changed human dopamine transporter uptake under cocaine IC80 | LLC-PK1 hDAT cells, [14C]-dopamine uptake with cocaine IC80; actives deviate in either direction | B-score at 10 µM | hit rate 1.3% among 110,000 | AID 449768;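 active = Z score or B-score, a plate-position-corrected score, falls beyond the plate's 99.7% confidence bounds, in either direction; inactive = both scores lie inside the 99.7% bounds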;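 note: scored against the spread of the other compound wells on the same plate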
PostGolgi ctrl = yeast control strain growth, post-Golgi counter-screen; efflux-deficient yeast background strain, growth absorbance A615, 16 h; inhibition, % at 10 µM; hit rate 5% among 98,000; AID 738
TNAP act DEA = human TNAP activation, intermediate phosphate acceptor | P05186 | 64,000 tested, under 10 active | activation factor at 20 µM | purified TNAP, CDP-star luminescence, 100 mM DEA, 30 min; stronger effect = higher value; scale: 0 levamisole-inhibited, 1 vehicle-only enzyme;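 active = activation factor of at least 2 at 20 µM, relative to controls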
* marks the source's active call; other numbers are inactive results; / = not tested or not shown. Hits are enriched below; roughly 8.7% of the tested compounds scored in any of these assays. Cut-off read from the data, not from the text of the source, unless noted: active = inhibition above about 30%; inactive = the rest.

SMILES	Cav3 T inh	Smad3 inh	PostGolgi yeast	DAT uptake mod	PostGolgi ctrl	TNAP act DEA
Cc1ccc(C(=O)c2c(C)oc3c2C(=O)C(=O)c2ccccc2-3)cc1	-3.9	40	29	-0.065	-5	/
Cn1c(=O)c2c(nc(OCc3cccnc3)n2Cc2c(F)cccc2Cl)n(C)c1=O	2.8	8	-4	2.1	30*	0.9
CCCCOc1ccc(S(=O)(=O)NNC(=O)C2Cc3c(ccc4ccccc34)O2)cc1 (stereo not given)	-1.5	/	5	-0.075	25	/
COc1cccc(Cn2cnc3c(NS(=O)(=O)c4ccc(Cl)cc4)c(C)c(C)cc32)c1	1.1	/	8	-0.16	5	/
CCCc1nc2ccccc2c(=O)n1NC(=O)c1c(O)c2cccc3c2n(c1=O)CCC3	-8*	23	18	-0.27	29	0.9
CCC(C)NS(=O)(=O)c1ccc(S(=O)(=O)N2CCCC3(CCCCC3)C2)cc1 (stereo not given)	-6.3*	2	-5	1.2	5	/
O=C(COc1ccccc1-c1ccccc1)N/N=C/c1cccc2ccccc12	-2.6	/	2	0.096	20	/
O=C(NCc1ccco1)C(c1ccco1)N(CCc1ccccc1)C(=O)Cn1nnc2ccccc21 (stereo not given)	-6.2*	-2	-2	-0.031	9	0.9
COC(=O)Cc1c[nH]c2cccc(OCC(O)CN(Cc3ccc([N+](=O)[O-])cc3)C(C)(C)C)c12 (stereo not given)	-6.4*	-6	5	0.0023	9	/
N#Cc1cc(N)ccc1Sc1ccc(Cl)cc1	-3.6	/	9	0.9	53*	/
CCc1nnc(NCC(=O)N2CCc3ccccc32)s1	1.5	1	1	0.28	5	1
CCOc1ccccc1NC(=O)c1ccc(NC(=O)c2ccco2)cc1	-0.16	-3	/	3.9*	/	/
CCn1ccc(C(=O)Oc2ccc(Cl)cc2)n1	0.72	-6	-9	0.29	18	/
COCCn1nnnc1C(c1ccc(OC)cc1)N1CCC(C)CC1 (stereo not given)	-0.051	10	-5	-1	9	0.9
COc1ccc2c(c1)C(C)CC(C)(C)N2C(=O)CSc1nc2ccccc2s1 (stereo not given)	-7.6*	/	-6	0.52	17	/
Cc1cccc(C(=O)Nc2oc(-c3ccccc3)cc2C#N)c1	0.83	1	19	0.28	5	/
O=C(c1ccccc1)N1CCC(c2nc3c(nnn3Cc3ccco3)c(=O)[nH]2)CC1	1.1	5	-3	0.81	1	/
CC1CCC(C(=O)NC(C(=O)N2CCc3ccccc3C2)C(C)C)CC1 (stereo not given)	-5.4*	16	-6	-0.85	1	/
CCCCCCn1cnc2c(c1=O)c1nc3ccccc3nc1n2/N=C/c1ccco1	-2.4	-10	3	4*	22	0.8
O=c1c(-c2ccccc2)nc(-c2ccccc2)cn1O	-0.15	/	6	-0.7	5	/
Cc1noc(C)c1C(=O)Nc1cccnc1	0.15	-14	-3	0.85	2	1
COC(=O)C1C(=O)C=C(N2CCOCC2)CC1(C)C (stereo not given)	0.63	-10	29	-0.17	-11	0.9
CCOC(=O)c1c(C)sc2c1N(C(=O)CCl)c1cc(Cl)ccc1S2	-2.9	1	9	-1.7	78*	/
O=C(Cn1c(=O)n(Cc2ccco2)c(=O)c2c3c(sc21)CCCCC3)Nc1ccccc1	-4.5*	4	-3	0.026	6	/
NC(=O)c1sc2nc(N3CCCCC3)c3c(c2c1N)CCCC3	-0.1	12	-4	1.3	44*	0.8
SMILES	Cav3 T inh	Smad3 inh	PostGolgi yeast	DAT uptake mod	PostGolgi ctrl	TNAP act DEA
COc1cc(S(=O)(=O)NCC2OCCc3ccccc32)ccc1-n1cnnn1 (stereo not given)	-0.31	-5	4	0.32	-6	/
Cc1ccc(CNc2nc(N)c([N+](=O)[O-])c(Nc3ccc(F)cc3)n2)cc1	-0.11	-5	-1	-11*	3	/
C=CCc1c(C)nc(C)nc1N/N=C/c1ccc(F)cc1	-0.028	18	-2	0.11	-5	/
C/C(CCc1ccc2c(c1)OCO2)=N\N=C1\NC(=O)CC(C(=O)Nc2ccccc2)S1 (stereo not given)	-3.8	/	8	0.9	-6	/
CN1C(=O)CC(N2CCN(c3ccc(Cl)c(Cl)c3)CC2)C1=O (stereo not given)	-0.1	4	4	-0.64	15	0.9
Cc1cccc(N2CCN(C(=O)c3cc4c(=O)n(C)c5ccccc5c4n3C)CC2C)c1 (stereo not given)	-4.4*	-2	-2	0.068	37*	0.9
N#Cc1cc2c(N)c(C(=O)Nc3ccccc3)sc2nc1N	/	/	14	/	1	/
CC(=O)Nc1nc2ncc(C=O)nc2c(=O)[nH]1	/	-10	/	/	/	/
COc1ccc(C(=O)Nc2ccc(S(=O)(=O)N3CCCCC3C)cc2)c(OC)c1OC (stereo not given)	-1.8	/	1	1	4	0.9
CC(Nc1cc(N2CCN(C(=O)C(C)(C)C)CC2)ccc1[N+](=O)[O-])c1ccccc1 (stereo not given)	-4.2*	/	0	-1.6	27	/
C=C(C)COc1ccc(-c2nc(N)ncc2-c2ccc(OC)cc2)c(O)c1	-0.29	-4	5	0.63	72*	0.9
O=C1OC(OC2CCCCC2)(c2ccccc2)c2ccccc21 (stereo not given)	-0.76	/	6	-0.65	39*	/
c1ccc(-c2nnc(N3CCN(c4ccccn4)CC3)c3ccccc23)cc1	-5.6*	-3	8	1.4	69*	0.9
Cc1noc(C)c1CSc1nc2ccccc2nc1NS(=O)(=O)c1ccc(Cl)cc1	-8.1*	13	7	-0.89	-1	0.9
O=C(Nc1ccccc1N1CCCC1)c1cccnc1Cl	0.029	2	/	-1.7	/	/
COc1ccc(N2CCN(Cc3nc(N)nc(Nc4ccc(C)c(Cl)c4)n3)CC2)cc1	-5.2*	-8	0	1	15	0.9
CCOC(=O)c1nnc(-c2ccc(C)cc2)nc1Oc1ccc(Cl)cc1Cl	-1.3	/	12	-2.7*	35*	/
COc1ccc(CN(Cc2cc3cc4c(cc3[nH]c2=O)OCO4)C(=O)NC2CCCCC2)cc1	-6.7*	/	0	1.1	9	0.9
CCCc1nc2ccccc2c(=O)n1/N=C/c1c(C)[nH]n(-c2ccc(C)cc2)c1=O	-3.8*	8	-3	0.031	0	0.9
OC(COc1ccccc1)CN1CCOCC1 (stereo not given)	0.65	4	/	0.00019	/	/
COc1ccc(-c2c(NC(C)=O)n(C)c3ccccc3c2=O)cc1	0.22	6	-14	-0.69	3	0.8
CN(C1=C(N2CCCCC2)C(=O)c2ccccc2C1=O)c1ccccc1	-2.5	-14	-1	1.3	33*	/
CCC(C)(C(=O)NC1CCCCC1)N(Cc1ccco1)C(=O)CC1NC(=O)NC1=O (stereo not given)	0.82	14	0	-0.067	7	1
O=[N+]([O-])c1ccc2nc(-c3ccccc3)n(OCc3ccc(Cl)cc3)c2c1	-4.5*	/	-3	1.4	16	/

Screens as filed in PubChem BioAssay.
